Laboratory results published in PubChem BioAssay (NCATS).
Results filed as inconclusive are left out. Entries that show only a call come without a potency. Activity calls are given as the source filed them. The call rests on the fitted dose curve; in most records, active means well fitted inhibition curve with a large enough effect; inconclusive means small, poorly fitted or top-dose-only effect; inactive means flat fitted curve, though single readings scatter.

The compounds below were run on HEK293T (assay: qHTS assay to identify novel small-molecules to repurpose for Merkel cell carcinoma treatment (AID 1296009; further: nearly all actives have a fitted effect of over 60% in size)). Details: MCC and control cell lines, CellTiter-Glo viability, 72 h; at 44.8 µM (top of the series) unless noted.
Method in brief: (§1)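 After compound transfer in DMSO, plates were kept 72 hr at 37 degree celsius. Luminescent ATP signal from CellTiter-Glo served as viability measure, normalized against DMSO and no-cell controls.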
Potency means the concentration at half of the fitted maximal effect.

| SMILES | outcome |
| --- | --- |
| C[C@]12CC[C@@H]3[C@@H](CCC4=CC(=O)CC[C@@H]43)[C@@H]1CC[C@@H]2OC(=O)CCc1ccccc1 | inactive |
| CN[C@@H](C)[C@H](O)c1ccccc1 | inactive |
| O=[N+]([O-])/N=C1\NCCN1Cc1ccc(Cl)nc1 | inactive |
| C=CC(=O)NCNC(=O)C=C | inactive [at 92 µM] |
| NC1CC1c1ccccc1 (stereo unspecified) | inactive |
| C[C@]12CC[C@H]3[C@@H](CCC4=CC(=O)CC[C@@]43C)[C@H]1CC[C@H]2OC(=O)CCC1CCCC1 | inactive |
| OCCCBr | inactive [at 92 µM] |

Each compound was assayed on MCC-13 in the same assay as above. Details: MCC and control cell lines, CellTiter-Glo viability, 72 h; series mostly up to 46 µM.
Method in brief: as §1

| SMILES | Potency |
| --- | --- |
| CCCCOC(=O)c1ccccc1C(=O)OCc1ccccc1 | inactive |
| C=C[C@@H]1CN2CCC1C[C@@H]2[C@@H](O)c1ccnc2ccccc12 (stereo partly specified) | inactive |
| c1ccc(CCCN2CCN(CCOC(c3ccccc3)c3ccccc3)CC2)cc1 | inactive |
| O=c1[nH]c2ccc(Cl)cc2c(N[C@@H]2CN3CCC2CC3)c1-c1nc2ccccc2[nH]1 | 4.18 µM (active) |
| O=C(NCC1CCOCC1)c1cnc(Nc2ccc(Cl)cc2Cl)nc1C(F)(F)F | inactive |
| CC1(C)CC/C(=C/c2ccc(Cl)cc2)C1(O)Cn1cncn1 (stereo unspecified) | inactive |
| O=C(N[C@@H](COc1ccc2[nH]c(=O)[nH]c2c1)c1ccccc1)c1cccn(Cc2ccc(F)c(F)c2)c1=O | inactive |
| O=C(O)COc1nc(Cl)c(Cl)cc1Cl | inactive |
| CC(C)[C@H]1C(=O)N[C@H](CO)Cc2c[nH]c3cccc(c23)N1C | inactive |
| COC(=O)c1cncn1C(C)c1ccccc1 (stereo unspecified) | inactive |
| C[C@]12CCC(=O)C(O)=C1CC[C@@H]1[C@H]3CCC(=O)[C@@]3(C)CC[C@@H]12 | inactive |
| CCC(=O)O[C@@H]1C=C2CCC3C(CCC4(C)C3CC[C@@H]4OC(=O)CC)C2CC1 (stereo partly specified) | inactive |
| COC1=CC(C)=C[C@@H](C)[C@@H](O)[C@@H](C)CC(C)=CC=C[C@H](OC)[C@H]([C@@H](C)[C@@H](O)[C@H](C)[C@@]2(O)C[C@@H](O)[C@H](C)[C@@H](C(C)C)O2)OC1=O | 0.166 µM (active) |
| O=C1CCC[C@@H]2[C@H]3CCCN4CCC[C@@H](CN12)[C@@H]34 | inactive |
| CCOCCOC(C)=O | inactive |
| C[C@]12CC[C@@H]3[C@@H](CCC4=CC(=O)CC[C@@H]43)[C@@H]1CC[C@@H]2OC(=O)CCc1ccccc1 | inactive |
| Cc1ccc(Cl)c(O)c1 | inactive |
| CN[C@@H](C)[C@H](O)c1ccccc1 | inactive |
| Nc1ccc(Cl)cc1 | inactive |

| SMILES | Potency |
| --- | --- |
| CC(Cc1ccc(O)cc1)NCC(O)c1cc(O)cc(O)c1 (stereo unspecified) | inactive |
| CC(C)NCC(O)c1ccc([N+](=O)[O-])cc1 (stereo unspecified) | inactive |
| O=[N+]([O-])/N=C1\NCCN1Cc1ccc(Cl)nc1 | inactive |
| C=CC(=O)NCNC(=O)C=C | inactive |
| O=c1cccc2n1CC1CNC[C@H]2C1 | inactive |
| O=S(=O)(CC1CS1)c1ccc(Oc2ccccc2)cc1 (stereo unspecified) | inactive |
| Nc1ccc(N=Nc2ccccc2)cc1 | inactive |
| CC(=CCCC1=CCC(C2=CC(=O)OC2O)OC1O)CCC1=C(C)CCCC1(C)C (stereo unspecified) | inactive |
| COc1cc2cc(c1Cl)N(C)C(=O)C[C@H](OC(=O)C(C)C)[C@]1(C)O[C@H]1[C@H](C)[C@@H]1C[C@@](O)(NC(=O)O1)[C@H](OC)C=CC=C(C)C2 | inactive |
| c1cc2ccc3cccc4ccc(c1)c2c34 | inactive |
| Nc1ccc(Sc2ccc(N)cc2)cc1 | inactive |
| C[C@@H]1CC[C@H]2[C@@H](C)C(=O)O[C@@H]3O[C@@]4(C)CC[C@H]1[C@]32OO4 | inactive |
| O=C(Nc1ccccc1-c1ccc(Cl)cc1)c1cccnc1Cl | inactive |
| NC1CC1c1ccccc1 (stereo unspecified) | inactive |
| Cc1c(C(=O)Nc2cccc(C(F)(F)F)c2)cc(-c2ccccc2)n1CCCN1CCOCC1 | inactive |
| COCCOCCO | inactive |
| C[C@]12CC[C@H]3[C@@H](CCC4=CC(=O)CC[C@@]43C)[C@H]1CC[C@H]2OC(=O)CCC1CCCC1 | inactive |
| OCCCBr | inactive |

Each compound was assayed on MCC-26 in the same assay as above. Details: MCC and control cell lines, CellTiter-Glo viability, 72 h; series mostly up to 46 µM.
Method in brief: as §1

| SMILES | Potency |
| --- | --- |
| CCCCOC(=O)c1ccccc1C(=O)OCc1ccccc1 | inactive |
| C=C[C@@H]1CN2CCC1C[C@@H]2[C@@H](O)c1ccnc2ccccc12 (stereo partly specified) | inactive |
| c1ccc(CCCN2CCN(CCOC(c3ccccc3)c3ccccc3)CC2)cc1 | inactive |
| O=c1[nH]c2ccc(Cl)cc2c(N[C@@H]2CN3CCC2CC3)c1-c1nc2ccccc2[nH]1 | 7.43 µM (active) |
| O=C(NCC1CCOCC1)c1cnc(Nc2ccc(Cl)cc2Cl)nc1C(F)(F)F | inactive |
| CC1(C)CC/C(=C/c2ccc(Cl)cc2)C1(O)Cn1cncn1 (stereo unspecified) | inactive |
| O=C(N[C@@H](COc1ccc2[nH]c(=O)[nH]c2c1)c1ccccc1)c1cccn(Cc2ccc(F)c(F)c2)c1=O | inactive |
| O=C(O)COc1nc(Cl)c(Cl)cc1Cl | inactive |
| CC(C)[C@H]1C(=O)N[C@H](CO)Cc2c[nH]c3cccc(c23)N1C | inactive |
| COC(=O)c1cncn1C(C)c1ccccc1 (stereo unspecified) | inactive |
| C[C@]12CCC(=O)C(O)=C1CC[C@@H]1[C@H]3CCC(=O)[C@@]3(C)CC[C@@H]12 | inactive |
| CCC(=O)O[C@@H]1C=C2CCC3C(CCC4(C)C3CC[C@@H]4OC(=O)CC)C2CC1 (stereo partly specified) | inactive |
| COC1=CC(C)=C[C@@H](C)[C@@H](O)[C@@H](C)CC(C)=CC=C[C@H](OC)[C@H]([C@@H](C)[C@@H](O)[C@H](C)[C@@]2(O)C[C@@H](O)[C@H](C)[C@@H](C(C)C)O2)OC1=O | 4.69 µM (active) |
| O=C1CCC[C@@H]2[C@H]3CCCN4CCC[C@@H](CN12)[C@@H]34 | inactive |
| CCOCCOC(C)=O | inactive |
| C[C@]12CC[C@@H]3[C@@H](CCC4=CC(=O)CC[C@@H]43)[C@@H]1CC[C@@H]2OC(=O)CCc1ccccc1 | inactive |
| Cc1ccc(Cl)c(O)c1 | inactive |
| CN[C@@H](C)[C@H](O)c1ccccc1 | inactive |
| Nc1ccc(Cl)cc1 | inactive |

| SMILES | Potency |
| --- | --- |
| CC(Cc1ccc(O)cc1)NCC(O)c1cc(O)cc(O)c1 (stereo unspecified) | inactive |
| CC(C)NCC(O)c1ccc([N+](=O)[O-])cc1 (stereo unspecified) | inactive |
| O=[N+]([O-])/N=C1\NCCN1Cc1ccc(Cl)nc1 | inactive |
| C=CC(=O)NCNC(=O)C=C | inactive |
| O=c1cccc2n1CC1CNC[C@H]2C1 | inactive |
| O=S(=O)(CC1CS1)c1ccc(Oc2ccccc2)cc1 (stereo unspecified) | inactive |
| Nc1ccc(N=Nc2ccccc2)cc1 | inactive |
| CC(=CCCC1=CCC(C2=CC(=O)OC2O)OC1O)CCC1=C(C)CCCC1(C)C (stereo unspecified) | inactive |
| COc1cc2cc(c1Cl)N(C)C(=O)C[C@H](OC(=O)C(C)C)[C@]1(C)O[C@H]1[C@H](C)[C@@H]1C[C@@](O)(NC(=O)O1)[C@H](OC)C=CC=C(C)C2 | inactive |
| c1cc2ccc3cccc4ccc(c1)c2c34 | inactive |
| Nc1ccc(Sc2ccc(N)cc2)cc1 | inactive |
| C[C@@H]1CC[C@H]2[C@@H](C)C(=O)O[C@@H]3O[C@@]4(C)CC[C@H]1[C@]32OO4 | inactive |
| O=C(Nc1ccccc1-c1ccc(Cl)cc1)c1cccnc1Cl | inactive |
| NC1CC1c1ccccc1 (stereo unspecified) | inactive |
| Cc1c(C(=O)Nc2cccc(C(F)(F)F)c2)cc(-c2ccccc2)n1CCCN1CCOCC1 | inactive |
| COCCOCCO | inactive |
| C[C@]12CC[C@H]3[C@@H](CCC4=CC(=O)CC[C@@]43C)[C@H]1CC[C@H]2OC(=O)CCC1CCCC1 | inactive |
| OCCCBr | inactive |
